NadD inh – NadD (S. aureus) enzyme inhibition | hit rate 0.78% among 360,000 | purified NadD enzyme, colorimetric absorbance read-out | inhibition, % at 20 µM; in the data active = inhibition above about 26%
SKN-1 inh – C. elegans SKN-1 inhibition. hit rate 0.49% among 360,000. C. elegans VP596 Pgst-4::GFP/RFP ratio, acrylamide-induced, 24 h. AID 624304. inhibition, % at 21.8 µM;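 active = interference check ratio from 0.5 to 1.5 plus GFP to RFP signal ratio inhibition reaching or exceeding a fixed threshold, cut at about 30% in these data, passing the limit was not always enough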
SMARCA2 act – increases SMARCA2 function in MMTV reporter cells; MG213 cells, MMTV-luciferase reporter, dexamethasone, overnight; activation, % at 9.1 µM; hit rate 1% among 370,000; AID 652017; in the data active = activation above about 7.8%;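 note: 0% = vehicle wells and 100% = reference activator wells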
esBAF inh – blocks esBAF chromatin remodeling in mouse ES cells | Bmi1-luciferase knock-in reporter, 24 h; 100% = twice the neutral-well signal | reporter increase, % at 12.5 µM | hit rate 2% among 350,000; in the data active = activation above about 40%; inconclusive = no clear call, values can overlap the other calls;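 note: 0% = median of the plate's neutral control wells and 100% = double that signal; a rise in the Bmi1 reporter signal indicates esBAF inhibition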
GRIN3A LBD mod – modulates the human NR3A ligand-binding domain; NR3A LBD differential scanning fluorimetry, Tm shift; 0% = protein alone, 100% = glycine-bound protein; Tm shift relative to glycine control, % at 25 µM; hit rate 2.5% among 340,000; AID 1259313;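 active = melting temperature shift of at least 10% of the positive control shift, at one fixed dose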
Vif imaging – blocks HIV Vif function; AID 602346; hit rate 0.35% among 340,000; HEK293T cells, Vif self-association by quenched fluorescence, imaging, 24 h; inhibition, % at 7.49 µM; in the data active = inhibition above about 50%, passing the limit was not always enough; inconclusive = no clear call, values can overlap the other calls; inactive = below about 31%
* = called active by the depositor. An excerpt weighted towards active compounds, which were near 5.2% of everything screened.

For COc1ccc([N+](=O)[O-])cc1NC1CCCCC1 the results were NadD inh -1.6, SKN-1 inh 13.1, SMARCA2 act -3.8, esBAF inh 5.6, GRIN3A LBD mod 15.5* and Vif imaging 0.8.
CC(=O)N1CCN(Cc2cc(=O)oc3cc(C)c(C)cc23)CC1 was read as NadD inh -8.6, SKN-1 inh 13.9, SMARCA2 act 1.8 and esBAF inh -1.3.
For O=C(C[C@@H]1C=C[C@H](NC(=O)Nc2ccc3c(c2)OCO3)[C@H](CO)O1)NCc1ccc2c(c1)OCO2 the results were esBAF inh 12.0.
For CC(C)C(NC(=O)c1ccccc1NC(=O)C(C)(C)C)C(=O)N1CCOCC1 (stereo not given) the results were NadD inh -4.5, SKN-1 inh 1.2, SMARCA2 act -1.5, esBAF inh 7.4, GRIN3A LBD mod 0.3 and Vif imaging 69.1*.
O=C(C[C@H]1CC[C@@H]2[C@H](COC[C@H](O)CN2C(=O)c2ccncc2)O1)NC1Cc2ccccc2C1 was read as esBAF inh 6.0.
`CC(C)C#Cc1cnc2c(c1)C(=O)N([C@@H](C)CO)C[C@@H](C)[C@H](CN(C)C(=O)c1ccccn1)O2` gave esBAF inh 2.7.
`O=S(=O)(c1ccccc1F)N1CC[C@H]2[C@H](CO)Nc3ccc(-c4ccccc4)cc3[C@H]21` gave esBAF inh 6.8.
Screening O=C(NN=Cc1ccc(O)cc1)c1cc(-c2ccc(Cl)cc2)n[nH]1 returned SMARCA2 act -0.9.
For CC(=O)N1[C@@H]2c3ccc(-c4cccnc4)c(=O)n3C[C@H]1[C@H](CO)[C@H]2C(=O)N1CCc2ccccc2C1 the results were esBAF inh 3.6.
Screening O=C(/C=C/Nc1ccccc1C(F)(F)F)c1ccco1 returned NadD inh -1.0, SKN-1 inh 31.9, SMARCA2 act 7.8, esBAF inh 92.9*, GRIN3A LBD mod 0.0 and Vif imaging -2.1.
For CCCNC(=O)N(C)C[C@@H]1Oc2ncc(C#Cc3ccncc3)cc2C(=O)N([C@@H](C)CO)C[C@@H]1C the results were esBAF inh 1.9.
Clc1c(-c2ccccc2)nc2ccccn12 was read as NadD inh -2.1, SKN-1 inh 0.7, SMARCA2 act 1.4, esBAF inh inconclusive, GRIN3A LBD mod 0.8 and Vif imaging -1.3.
`O=C(Nc1ccc(Oc2ccccc2)cc1)C1CCCO1` (stereo not given) gave NadD inh 4.5, SKN-1 inh -2.4, SMARCA2 act 2.0, esBAF inh 51.6*, GRIN3A LBD mod -1.5 and Vif imaging -5.0.
COc1ccc2cc(C(=O)N/N=C/c3sc4ccccc4c3O)ccc2c1 was read as NadD inh 15.7, SKN-1 inh 6.1, SMARCA2 act -1.4, GRIN3A LBD mod 11.6* and Vif imaging -1.6.
Cc1ccc(C)c(N(CC(=O)NC2CCCCC2)C(=O)c2csnn2)c1 was read as NadD inh 3.0, SKN-1 inh 0.0, SMARCA2 act -3.4, esBAF inh -1.3, GRIN3A LBD mod -1.6 and Vif imaging 7.2.
For Cc1cc(C)n(CCc2nc(-c3ccc(C(C)(C)C)cc3)cs2)n1 the results were NadD inh 4.6, SKN-1 inh 6.2, SMARCA2 act -6.4, esBAF inh -10.5, GRIN3A LBD mod 11.5* and Vif imaging -14.4.
CCCN(C)C[C@@H]1Oc2cc(-c3ccccc3C)ccc2S(=O)(=O)N([C@@H](C)CO)C[C@@H]1C was read as esBAF inh -6.6.
`Nc1ccc(C(=O)N/N=C/c2cn(Cc3cccc(F)c3)c3ccccc23)cc1` gave NadD inh 8.6, SKN-1 inh 4.5, SMARCA2 act 0.2, esBAF inh 14.2, GRIN3A LBD mod 18.1* and Vif imaging -5.2.
Screening O=C(NCC[C@H]1CC[C@@H](NS(=O)(=O)c2ccc(Oc3ccccc3)cc2)[C@H](CO)O1)C1CC1 returned esBAF inh 1.9.
Screening O=C(N/N=C/c1cccc([N+](=O)[O-])c1)c1cc(-c2ccccc2)nc2ccccc12 returned NadD inh 5.6, SKN-1 inh 4.0, SMARCA2 act -0.1, GRIN3A LBD mod 4.2 and Vif imaging -4.8.
C[C@H](CO)N1C[C@H](C)[C@@H](CN(C)S(=O)(=O)c2ccc(F)cc2)Oc2c(NC(=O)Nc3ccc(C(F)(F)F)cc3)cccc2C1=O was read as NadD inh -14.0, SKN-1 inh 12.0, SMARCA2 act 0.1, esBAF inh -1.3 and GRIN3A LBD mod 20.5*.
For O=C(Nc1ccc2c(c1)OCO2)c1ccc(Cl)cc1Cl the results were NadD inh -7.4, SKN-1 inh 16.4, SMARCA2 act 3.0, esBAF inh -23.0, GRIN3A LBD mod 1.1 and Vif imaging -2.2.
For OCCO the results were NadD inh -0.6, SKN-1 inh -2.5, SMARCA2 act -3.6, esBAF inh -10.7, GRIN3A LBD mod -0.5 and Vif imaging 55.2*.
For C[C@@H]1CCCCO[C@@H](CN(C)CC2CC2)[C@@H](C)CN([C@H](C)CO)C(=O)c2cc(NC(=O)Cc3ccccc3)ccc2O1 the results were esBAF inh -2.2.
Cc1ccc(/C=C2\SC(=S)N(CCC(=O)NNC(=O)c3ccccc3O)C2=O)cc1 was read as NadD inh 37.7*, SKN-1 inh 0.0, SMARCA2 act -2.2, esBAF inh -9.5, GRIN3A LBD mod 16.1* and Vif imaging -10.5.
CCCCNC(=O)OCC(CC)NC(=O)OCC(C)C (stereo not given) was read as NadD inh -5.6, SKN-1 inh 36.0*, SMARCA2 act -3.6, esBAF inh -5.3, GRIN3A LBD mod 0.7 and Vif imaging -2.4.
Cc1nn(-c2ccccc2)c(C)c1C(=O)OCC(=O)Nc1ccccc1 was read as NadD inh -6.4, SKN-1 inh 9.8, SMARCA2 act 6.1, esBAF inh 55.7*, GRIN3A LBD mod 0.4 and Vif imaging -5.6.
O=C(NCc1cccs1)c1cc2c(s1)-c1ccccc1OC2 was read as NadD inh -10.4, SKN-1 inh 3.6, SMARCA2 act -5.2, esBAF inh 67.8* and GRIN3A LBD mod -3.9.
Screening COc1ccccc1NC(=O)c1cc2cc(Br)ccc2cc1O returned NadD inh 30.3*, SKN-1 inh 19.9, SMARCA2 act -8.3, GRIN3A LBD mod 31.6* and Vif imaging -6.2.
